# Experimental data taken from article PMC5540273 (PLoS ONE, 2017).
# System: TLK2
# Conditions: concentration: 1 μM, replicates: in singlicate; n = 1
# 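Also: KINOMEscan kinase panel screen.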
row,Structure (SMILES),%Inh [%]
1,Cc1ccc(C(=O)N2CC[C@@H](O)C2)cc1-n1c(C)cc(OCc2ccc(F)cc2F)c(Br)c1=O,0
2,Oc1cc(Nc2ccnc3cc(I)ccc23)ccc1F [GW552771],0
3,c1ccc(-c2n[nH]cc2Nc2ccnc3ccccc23)nc1 [GW694077],0
4,CC(C)c1nc(-c2cccc(NS(=O)(=O)c3c(F)cccc3F)c2F)c(-c2ccnc(Nc3ccc(N4CCOCC4)nc3)n2)s1 [GSK2008607],0
5,Cn1cc(-c2[nH]c3cc(NC(=O)[C@H](N)C4CCCCC4)cc4c3c2C=NNC4=O)cn1,1
6,C[C@@H](Oc1cc(-n2cnc3cc(-c4ccnc(NCCS(C)(=O)=O)c4)ccc32)sc1C(N)=O)c1ccccc1Cl [GSK907232],0

# System: TNIK
# Conditions: concentration: 1 μM, replicates: in singlicate; n = 1
row,Structure (SMILES),%Inh [%]
1,Cn1cc(-c2ccc3c(c2)CCN3C(=O)Cc2cccc(Cl)c2)c2c(N)ncnc21 [GSK2606590],7
2,COc1ccc(-c2coc3ccc(-c4nnc(SCc5ccc(OC)c(C(F)(F)F)c5)o4)cc23)cc1,3
3,CCS(=O)(=O)c1ccc(OC)c(Nc2nccc(-c3c(-c4cccc(NC(=O)c5c(F)cccc5F)c4)nn4ncccc34)n2)c1 [GSK326180],0
4,O=C(Nc1cccc(-c2nn3ccccc3c2-c2ccnc(Nc3cccc(C(F)(F)F)c3)n2)c1)c1c(F)cccc1F [GSK292658],0
5,NCCCC(NC(=O)c1cc(Br)c(-c2ccnc3[nH]ccc23)s1)c1ccccc1.O=C(O)C(F)(F)F.O=C(O)C(F)(F)F (stereo not shown) [GSK1287544],3
6,CC(=O)Nc1nc2cnc(Nc3cc(NC(=O)c4cccc(C5(C#N)CC5)c4Cl)ccc3C)nc2s1,16
7,COc1ccc(CNC(=O)NC2CCN(c3ccnc(Nc4ccc(F)cc4)n3)CC2)cc1 [GSK1379788],0
8,Clc1ccc(-c2nn3ncccc3c2-c2ccnc(Nc3ccc4c(c3)OCCO4)n2)cc1 [GW829116],31
9,CC(C)(C)c1ccc2nccc(Nc3cccc(O)c3)c2c1 [GW856795],0
10,COc1cc(Nc2nccc(N3CCC(NC(=O)Nc4cccc(C(C)=O)c4)C3)n2)cc(OC)c1OC (stereo not shown) [GSK1379753],0
11,COc1cc(Nc2nccc(-c3c(-c4cccc(NC(=O)c5c(F)cccc5F)c4)nn4ccccc34)n2)cc(OC)c1OC [GSK323521],0
12,COc1cccc(NC(=O)NC2CCN(c3ccnc(Nc4cc(OC)c(OC)c(OC)c4)n3)C2)c1 (stereo not shown) [GSK1379763],0
13,O=C(O)C(F)(F)F.O=C(O)C(F)(F)F.O=c1[nH]ccc2nc(N[C@@H]3CCCNC3)nc(Nc3ccc(S(=O)(=O)N4CCOCC4)cc3)c12 [GSK2177277],99.5
14,CCCCc1nn2ncccc2c1-c1ccnc(Nc2ccc(N3CCN(C)CC3)cc2)n1 [GW684941],25
15,CN(c1ccc(NC(=O)Nc2cc(C(F)(F)F)ccc2F)cc1)c1ccnc(Nc2ccc(S(N)(=O)=O)cc2)n1 [GW809893],81
16,Nc1ncc(-c2cccnc2)c2scc(-c3ccc4c(c3)CCN4C(=O)Cc3ccccc3)c12 [GSK683281],55
17,Cc1ccc(C(=O)Nc2ccc(Nc3ccnc4cc(-c5nccs5)ccc34)cc2O)cc1.Cl [GW494702],36
18,COc1cc(Nc2nccc(N3CCC(NC(=O)c4cc5ccccc5s4)C3)n2)cc(OC)c1OC (stereo not shown) [GSK1379760],0
19,O=C(Nc1cccc(-c2nn3ccccc3c2-c2ccnc(Nc3cccc(F)c3)n2)c1)c1c(F)ccc(F)c1Cl [GSK357952],0

row,Structure (SMILES),%Inh [%]
1,CN(C)Cc1ccc(-c2ccc3c(Nc4ccc(Oc5ccccn5)cc4)ccnc3c2)o1 [GW567148],20
2,CNC(=O)c1ccccc1Nc1nc(Nc2ccc(N3CCOCC3)cc2)ncc1Cl.Cl [GSK1576028],76
3,Cl.Cl.NCC(NC(=O)c1cc(-c2ccccc2)c(-c2ccnc3[nH]ccc23)s1)c1ccccc1 (stereo not shown) [GSK1321561],86
4,COc1ccc(Nc2nccc(N3CCC(NC(=O)Nc4cccc(OC)c4)C3)n2)cc1 (stereo not shown) [GSK1379742],0
5,COC(=O)Nc1nc2cc(Oc3ccc(NC(=O)Nc4cc(C(F)(F)F)ccc4F)cn3)ccc2[nH]1.Cl.Cl [GW681170],0
6,O=C(Nc1n[nH]c2cc(-c3ccoc3)ccc12)C1CC1 [SB-738481],42
7,CSc1cccc2c(-c3ccncn3)c(-c3ccc(F)cc3)nn12 [GW514786],0
8,c1ccc(Oc2ccc(Nc3ccnc4cc(-c5ccc(CNCCN6CCOCC6)o5)ccc34)cc2)nc1 [GW567145],30
9,Nc1ncnc2c1nc(-c1ccccc1)n2-c1ccccc1 [SKF-97293],0
10,Cl.c1ccc(-c2ccc3c(Nc4ccc5[nH]ccc5c4)ccnc3c2)nc1 [GW440138],58
11,Cl.NC(=O)c1cccc(Nc2nccc(Nc3ccc(Oc4c(Cl)cccc4Cl)c(Cl)c3)n2)c1 [GW659009],0
12,Cc1occc1-c1ncc(OC[C@@H](N)Cc2c[nH]c3ccccc23)cc1-c1ccc2[nH]nc(C)c2c1.O=C(O)C(F)(F)F [GSK682037],97.2
13,Cc1ccc(C(=O)N2CC[C@@H](O)C2)cc1-n1c(C)cc(OCc2ccc(F)cc2F)c(Br)c1=O,0
14,Oc1cc(Nc2ccnc3cc(I)ccc23)ccc1F [GW552771],47
15,c1ccc(-c2n[nH]cc2Nc2ccnc3ccccc23)nc1 [GW694077],42
16,CC(C)c1nc(-c2cccc(NS(=O)(=O)c3c(F)cccc3F)c2F)c(-c2ccnc(Nc3ccc(N4CCOCC4)nc3)n2)s1 [GSK2008607],63
17,Cn1cc(-c2[nH]c3cc(NC(=O)[C@H](N)C4CCCCC4)cc4c3c2C=NNC4=O)cn1,91.9
18,C[C@@H](Oc1cc(-n2cnc3cc(-c4ccnc(NCCS(C)(=O)=O)c4)ccc32)sc1C(N)=O)c1ccccc1Cl [GSK907232],36
